Screens: PubChem, Broad Institute
IDE exosite FP: exo-site inhibitors of human IDE, primary screen, biochemical, fluorescence anisotropy, probe displacement | actives 6.3% (n = 17,000) | AID 1259349, 2017 | purified IDE, FL-6b probe fluorescence polarization; stronger effect = lower value | z-score at 20 µM;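 active means z-score of -3 or lower, meaning strong loss of probe binding signal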;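 further: His-tagged human IDE residues 42-1019 made in E. coli with 30 nM FL-6b probe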
Hits are given with their value; i = inactive. Shown is part of a subset that was picked to be rich in hits.

SMILES | IDE exosite FP
CN1[C@@H]2c3ccc(-c4ccccc4F)c(=O)n3C[C@@H]2[C@@H](CO)[C@@H]1C(=O)Nc1nccs1 | i
COc1ccc(-c2ccc([C@H]3[C@H](CO)N4C(=O)CN(C(=O)C5CCC5)C[C@@H]34)cc2)cc1 | i
C/C=C/c1ccc([C@H]2[C@H](CO)N3C(=O)CN(C(=O)Cc4cccnc4)C[C@@H]23)cc1 | i
CCC(=O)N1CC2(C1)[C@@H](c1ccc(-c3cccc(C)c3)cc1)[C@@H](CO)N2S(C)(=O)=O | -3.3
N#C[C@H]1[C@@H](c2ccc(C3=CCCC3)cc2)[C@H](CO)N1C(=O)c1ccccn1 | i
CS(=O)(=O)N1CCCCN2[C@@H](CO)[C@H](c3ccc(C#Cc4ccccn4)cc3)[C@@H]2C1 | -3.9
N#C[C@H]1[C@@H](c2ccc(C#CC3CC3)cc2)[C@H](CO)N1S(=O)(=O)c1ccccc1 | i
CS(=O)(=O)N1CC(=O)N2[C@H](C1)[C@@H](c1ccc(C#Cc3ccc(F)cc3)cc1)[C@@H]2CO | i
C/C=C/c1cnc2c(c1)C(=O)N([C@@H](C)CO)C[C@H](C)[C@@H](CN(C)CC1CCOCC1)O2 | i
COc1ccccc1C#Cc1ccc([C@H]2[C@@H](CO)N3CCCCN(C(=O)C4CCC4)C[C@@H]23)cc1 | -7.6
COCC(=O)N1CC(=O)N2[C@H](C1)[C@@H](c1ccc(-c3ccccc3C)cc1)[C@@H]2CO | -14
O=C(CN1CCOCC1)N1CC[C@@H]2[C@@H](CO)Nc3ccc(Br)cc3[C@@H]21 | i
CN1C(=O)c2cc(NC(=O)c3ccc(F)c(F)c3)ccc2OC[C@H]2O[C@@H](CC(=O)N3CCCCC3)CC[C@@H]21 | i
COc1cccc(NC(=O)Nc2ccc3c(c2)C(=O)N(C)C[C@H](OC)[C@H](C)CN[C@@H](C)CO3)c1 | i
CO[C@@H]1CN(C)C(=O)c2cc(NC(=O)c3ccc(Oc4ccccc4)cc3)ccc2OC[C@@H](C)NC[C@H]1C | -13.5
N#C[C@H]1[C@@H](c2ccccc2C2=CCCC2)[C@@H](CO)N1C(=O)C1CC1 | i
N#C[C@@H]1[C@@H](c2ccc(C#Cc3ccccc3F)cc2)[C@H](CO)N1C(=O)c1cccnc1 | i
O=C(C1CCC1)N1CC(=O)N2[C@H](C1)[C@H](c1ccc(-c3cccnc3)cc1)[C@@H]2CO | i
C[C@@H]1CN([C@H](C)CO)S(=O)(=O)c2ccc(C#Cc3cccc(F)c3)cc2O[C@@H]1CN(C)S(=O)(=O)c1cn(C)cn1 | i
COc1ccccc1-c1cnc2c(c1)C(=O)N([C@H](C)CO)C[C@H](C)[C@H](CN(C)C(=O)CC1CC1)O2 | i
O=C(c1cccc(F)c1)N1CCCCN2[C@@H](CO)[C@@H](c3ccc(-c4cccnc4)cc3)[C@@H]2C1 | i
CCCN1[C@@H]2Cn3c(ccc(-c4ccccc4)c3=O)[C@H]1[C@@H](C(=O)NCC)[C@@H]2CO | i
COC(=O)C[C@@H]1CC[C@@H]2[C@@H](COc3ccc(NC(=O)Nc4c(C)noc4C)cc3C(=O)N2C)O1 | i
N#C[C@H]1[C@H](c2ccc(-c3cncnc3)cc2)[C@H](CO)N1C(=O)CN1CCOCC1 | i
CS(=O)(=O)N1CC2(C1)[C@H](c1ccccc1)[C@@H](CO)N2Cc1ccccc1 | i
SMILES | IDE exosite FP
CC=Cc1ccc2n(c1=O)C[C@@H]1[C@@H](CO)[C@H](C(=O)Nc3ccc(-c4ccccc4)cc3)[C@H]2N1C(=O)CC (mixture of isomers) | i
COc1ccc2c3c([nH]c2c1)[C@@H](CO)N(C(=O)Nc1c(C)noc1C)CC31CN(CC2CCOCC2)C1 | i
COc1ccc(-c2ccc([C@H]3[C@H](CO)N4C(=O)CN(C(=O)NC(C)C)C[C@@H]34)cc2)cc1 | -3.8
CN1C(=O)c2cc(NC(=O)c3ccc(C(F)(F)F)cc3)ccc2OC[C@@H]2O[C@@H](CC(=O)NCc3ccc4c(c3)OCO4)CC[C@@H]21 | i
COCC(=O)Nc1ccc2c(c1)[C@H]1C[C@@H](CC(=O)N3CCOCC3)O[C@H](CO)[C@H]1O2 | i
C[C@@H](NC(=O)C[C@@H]1C=C[C@H](NC(=O)c2cccnc2)[C@@H](CO)O1)c1ccccc1 | i
O=C(Cc1ccccc1)NC[C@H]1N[C@H](CO)[C@@H]1c1ccc(-c2ccccc2)cc1 | i
CN(C)CC(=O)N1[C@H](CO)[C@H](c2ccc(-c3ccccc3F)cc2)[C@@H]1C#N | i
O=S(=O)(c1ccc(F)cc1)N1CCCCN2[C@H](C1)[C@H](c1ccc(-c3ccccc3)cc1)[C@@H]2CO | i
CC(=O)N1CCCCN2[C@@H](CO)[C@@H](c3ccc(-c4ccc(C)cc4)cc3)[C@@H]2C1 | i
Cc1ccccc1-c1ccc([C@@H]2[C@@H](CO)N3C(=O)CN(C(=O)c4cccnc4)C[C@@H]23)cc1 | -13.3
CCC(=O)N1CC(=O)N2[C@H](CO)[C@H](c3ccc(C#Cc4cccc(F)c4)cc3)[C@H]2C1 | -3.99
CN(C)C(=O)c1ccc(-c2ccc(C3[C@@H]4CN(S(=O)(=O)Cc5ccccc5)C[C@H]3N4)cc2)cc1 (some centres not stated) | -4.2
N#Cc1cccc(-c2ccc(C3[C@@H]4CN(C(=O)c5ccccn5)C[C@H]3N4)cc2)c1 (some centres not stated) | i
CN(C)CC(=O)N[C@@H]1C=C[C@H](CC(=O)NCc2ccc(Cl)cc2)O[C@@H]1CO | i
